Records with an inconclusive call do not appear. Activity calls are given as the source filed them. How the source made its calls: active means hit-call score of the fitted dose curve at least 0.9, where 1 is the maximum; inconclusive means response in the unintended direction; inactive means score below 0.9.
molecular target: human RAR-related Orphan Receptor beta (RORb), RORB (gene 6096) (UniProt Q92753); assay: ATG_RORb_TRANS: Attagene TRANS-FACTORIAL HepG2 Assay for human RAR-related Orphan Receptor beta (RORb) (AID 2283010)
Method in brief: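 HepG2 cells were transiently transfected with multiplexed GAL4-UAS reporter units expressing chimeric nuclear receptor–GAL4 proteins, then dosed for 24 h. Reporter mRNA was quantified by RT-PCR with fluorescent labelling and capillary electrophoresis; gain of signal was fitted relative to DMSO.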

Sequence of human RAR-related Orphan Receptor beta (RORb), RORB (gene 6096) (Q92753 whole entry, looked up, the tested form may be a part): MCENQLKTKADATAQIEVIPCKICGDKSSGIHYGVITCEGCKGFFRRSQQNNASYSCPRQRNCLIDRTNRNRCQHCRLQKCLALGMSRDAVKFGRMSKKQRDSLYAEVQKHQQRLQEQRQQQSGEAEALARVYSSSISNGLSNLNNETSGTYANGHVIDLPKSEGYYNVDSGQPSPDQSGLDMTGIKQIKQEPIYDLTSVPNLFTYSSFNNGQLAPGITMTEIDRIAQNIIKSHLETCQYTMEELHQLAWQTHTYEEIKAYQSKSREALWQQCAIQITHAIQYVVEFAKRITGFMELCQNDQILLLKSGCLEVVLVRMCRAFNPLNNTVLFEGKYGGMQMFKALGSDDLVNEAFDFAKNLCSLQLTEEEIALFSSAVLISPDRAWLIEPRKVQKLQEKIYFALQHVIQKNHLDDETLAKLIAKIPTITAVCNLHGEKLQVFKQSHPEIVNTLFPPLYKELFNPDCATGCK

outcome, inactive:
Cc1cc(C)nc(NS(=O)(=O)c2ccc(N)cc2)n1
C[Si](C)(C)O[Si](C)(C)C
Cc1occc(=O)c1OC(=O)C(C)C
NCc1ccco1
O=c1c(O)c(-c2ccc(O)cc2)oc2cc(O)cc(O)c12
Nc1ccc(NCCO)c([N+](=O)[O-])c1
Oc1c(Cl)cc(Cl)c(Cl)c1Cc1c(O)c(Cl)cc(Cl)c1Cl
COc1cc([C@@H]2c3cc4c(cc3[C@@H](O[C@@H]3O[C@@H]5CO[C@@H](C)O[C@H]5[C@H](O)[C@H]3O)[C@H]3COC(=O)[C@H]23)OCO4)cc(OC)c1O
COC(=O)c1ccc([N+](=O)[O-])cc1
COCCOC(=O)c1ccccc1C(=O)OCCOC
CCCCC(CC)COC(=O)c1ccc(O)cc1 (configuration not stated)
CC(=O)CC(=O)Nc1ccccc1

— PubChem BioAssay (EPA / NIEHS)
